# According to PubChem BioAssay:
# Some of the results follow. Calls of active or inactive are those of the source. Cut-off read from the data, not from the text of the source, unless noted: active = activity above about 50%; inactive = the rest.
# Tests used:
# PEG-3 [1] = molecular target: PEG-3 (UniProt Q6IN02); assay: inhibition of PEG-3 promoter-driven reporter – cell-based, HeLa, luciferase, CREF/GAPDH counter-screen panel, dose response (AID 624167); details: HeLa PEG-Prom luciferase reporter, overnight, CREF/GAPDH counter-screens; run 1, dose range 1, at 100 µM (top of the series)
# PEG-3 [2] = molecular target: PEG-3 (UniProt Q6IN02); assay: as above; details: HeLa PEG-Prom luciferase reporter, overnight, CREF/GAPDH counter-screens; run 2, dose range 1, at 100 µM (top of the series)
# [3] = molecular target: Tumor necrosis factor receptor superfamily member 10B (Homo sapiens) (UniProt O14763); assay: viability loss of caspase-8 NB7 cells with TRAIL – with/without TRAIL, luminescence panel, confirmation (AID 651596); details: NB7 neuroblastoma + caspase-8, TRAIL sensitization, NB7 Caspase-8, with TRAIL, mean of runs, at 10 µM, stronger effect = higher value
# [4] = as above; details: NB7 neuroblastoma + caspase-8, without TRAIL, NB7 Caspase-8, without TRAIL, mean of runs, at 10 µM
# Rat fibroblasts (CREF) [5] = assay: inhibition of PEG-3 promoter-driven reporter – cell-based, HeLa, luciferase, CREF/GAPDH counter-screen panel, dose response (AID 624167); details: CREF/GAPDH counter-screens; run 1, dose range 1, at 100 µM (top of the series)
# Rat fibroblasts (CREF) [6] = assay: as above; details: CREF/GAPDH counter-screens; run 2, dose range 1, at 100 µM (top of the series)
# [7] = NFkB reporter suppression in cystic fibrosis bronchial cells – cell-based, uHTS hits, panel, cytotoxicity readout, dose response (AID 624344); details: CF bronchial epithelial cells, PAF-induced NFkB reporter inhibition, with PAF, run 1; at 79 µM (top of the series)
# [8] = as above; details: CF bronchial epithelial cells, PAF-induced NFkB reporter inhibition, with PAF, run 2; at 79 µM (top of the series)
# [9] = HIF-2a driven luciferase blockers, single dose – luminescence, 786-0 RCC cells, confirmation (AID 651580;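 active = mean inhibition across four replicates of at least 40 percent at the single tested concentration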); details: HIF-2a luciferase reporter luminescence, overnight, at 18.8 µM, stronger effect = higher value
# [10] = HIF-1a luciferase reporter signal reduction – MiaPaCa-2 cells, single concentration, counter-screen for HIF-2a inhibitor project, confirmation (AID 651589;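 active = mean inhibition of the reporter signal across four replicates at the single tested dose of 50% or more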); details: MiaPaCa-2 HIF-1a luciferase reporter, desferoxamine, overnight; at 18.8 µM; stronger effect = higher value
# PEG-3, sequence (Q6IN02 whole entry, looked up): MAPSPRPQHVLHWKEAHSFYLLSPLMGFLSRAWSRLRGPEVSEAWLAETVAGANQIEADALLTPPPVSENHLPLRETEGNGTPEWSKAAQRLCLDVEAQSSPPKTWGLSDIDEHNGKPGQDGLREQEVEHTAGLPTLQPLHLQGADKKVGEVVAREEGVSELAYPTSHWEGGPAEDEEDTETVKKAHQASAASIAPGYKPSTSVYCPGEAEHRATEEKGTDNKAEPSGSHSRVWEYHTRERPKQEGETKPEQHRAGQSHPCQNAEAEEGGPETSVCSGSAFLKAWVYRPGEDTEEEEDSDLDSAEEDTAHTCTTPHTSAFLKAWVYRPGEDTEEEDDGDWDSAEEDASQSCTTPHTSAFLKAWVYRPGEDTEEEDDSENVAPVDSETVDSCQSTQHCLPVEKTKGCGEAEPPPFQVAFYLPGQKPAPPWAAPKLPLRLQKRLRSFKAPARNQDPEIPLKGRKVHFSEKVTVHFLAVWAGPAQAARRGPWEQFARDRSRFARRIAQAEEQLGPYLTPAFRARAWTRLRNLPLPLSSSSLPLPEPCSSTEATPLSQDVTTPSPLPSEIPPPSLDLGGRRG
# Tumor necrosis factor receptor superfamily member 10B (Homo sapiens), sequence (O14763 whole entry, looked up): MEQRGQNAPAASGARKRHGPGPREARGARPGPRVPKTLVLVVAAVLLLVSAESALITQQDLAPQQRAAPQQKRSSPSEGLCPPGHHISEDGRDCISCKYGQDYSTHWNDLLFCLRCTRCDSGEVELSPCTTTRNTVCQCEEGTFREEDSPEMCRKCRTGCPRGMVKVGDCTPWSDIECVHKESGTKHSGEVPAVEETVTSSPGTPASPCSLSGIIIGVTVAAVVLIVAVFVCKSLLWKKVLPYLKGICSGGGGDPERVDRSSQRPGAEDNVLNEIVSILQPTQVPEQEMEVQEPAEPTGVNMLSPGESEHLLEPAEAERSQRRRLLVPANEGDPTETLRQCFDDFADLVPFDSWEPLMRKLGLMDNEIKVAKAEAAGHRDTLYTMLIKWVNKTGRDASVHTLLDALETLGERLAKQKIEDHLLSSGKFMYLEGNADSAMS
smiles,measurement,setting,value
COc1ccc(CNCCc2c(C)[nH]c3ccc(OC(F)(F)F)cc23)c(OC)c1,inhibition,PEG-3 [1],102%
same,inhibition,PEG-3 [2],101%
CCN(CC)C(=O)c1ccc(NC(=O)Nc2ccccc2F)cc1,inhibition,PEG-3 [1],82.1%
same,inhibition,PEG-3 [2],93.2%
same,activity,[3],69.6%
same,activity,[4],63.9%
CC(=O)OC1CC[C@]2(C#N)[C@H]3CC[C@]4(C)[C@H](C5C=CC(=O)O5)CCC4(O)C3CCC2(O)C1 (stereo partly drawn),inhibition,PEG-3 [1],98.6%
same,inhibition,PEG-3 [2],99.5%
same,inhibition,Rat fibroblasts (CREF) [5],-10.8%
same,inhibition,Rat fibroblasts (CREF) [6],7.93%
Cc1ccc(C)c(NP(=O)(Oc2ccccc2)Oc2ccccc2)c1,inhibition,PEG-3 [1],88.2%
same,inhibition,PEG-3 [2],96.7%
O=C1NC(=S)N(c2ccccc2F)C(=O)/C1=C\c1cccs1,inhibition,PEG-3 [1],102%
same,inhibition,PEG-3 [2],99%
CC1=CC(O)C(O)C2(C)C1CC1OC(=O)C(O)C3C(C)C(O)C4(O)OCC13C42 (stereo not drawn),inhibition,PEG-3 [1],95.8%
same,inhibition,PEG-3 [2],93.3%
C[C@@H]1C[C@@H]([C@H](O)CC2CC(=O)NC(=O)C2)C(=O)[C@@H](C)C1,inhibition,PEG-3 [1],98%
same,inhibition,PEG-3 [2],101%
same,inhibition,Rat fibroblasts (CREF) [5],62.3%
same,inhibition,Rat fibroblasts (CREF) [6],58.2%
same,inhibition,[7],106%
same,inhibition,[8],116%
COC(COC(N)=O)C1=C(N2CC2)C(=O)C(C)=C(N2CC2)C1=O (stereo not drawn),inhibition,PEG-3 [1],102%
same,inhibition,PEG-3 [2],101%
same,inhibition,Rat fibroblasts (CREF) [5],100%
same,inhibition,Rat fibroblasts (CREF) [6],98.7%
CCC(c1nnnn1-c1ccc2c(c1)OCCO2)N1CCC(n2c(=O)[nH]c3ccccc32)CC1 (stereo not drawn),inhibition,PEG-3 [1],101%
same,inhibition,PEG-3 [2],102%
same,inhibition,Rat fibroblasts (CREF) [5],76.5%
same,inhibition,Rat fibroblasts (CREF) [6],63.2%
COc1cc2nc(CN3CC=C(c4ccccc4)CC3)[nH]c(=O)c2cc1OC,inhibition,PEG-3 [1],93.8%
same,inhibition,PEG-3 [2],45.3%
same,inhibition,Rat fibroblasts (CREF) [5],38.6%
same,inhibition,Rat fibroblasts (CREF) [6],26.4%
CCOC(=O)c1c(-n2c(C)cc(C=C3C(=O)NC(=S)NC3=O)c2C)sc2c1CCCC2,inhibition,PEG-3 [1],96.7%
same,inhibition,PEG-3 [2],101%
same,inhibition,Rat fibroblasts (CREF) [5],95.9%
same,inhibition,Rat fibroblasts (CREF) [6],97.3%
COc1ccc(C[C@H]2NC[C@H](O)[C@H]2OC(C)=O)cc1,inhibition,[7],114%
same,inhibition,[8],106%
CCCCn1nnnc1C(CCSC)N1CCC(n2c(=O)[nH]c3ccccc32)CC1 (stereo not drawn),inhibition,PEG-3 [1],72.5%
same,inhibition,PEG-3 [2],71.8%
COc1cc2c(c(OC)c1O)-c1ccc(OC)c(=O)cc1C(NC(=O)C(F)(F)F)CC2 (stereo not drawn),inhibition,[7],-39.2%
same,inhibition,[8],24.5%
CC1=CC2/C=C(\C)CCC(O)C(O)/C=C/C(=O)C23C(=O)NC(CC(C)C)C3C1C (stereo not drawn),inhibition,PEG-3 [1],102%
same,inhibition,PEG-3 [2],101%
same,inhibition,Rat fibroblasts (CREF) [5],100%
same,inhibition,Rat fibroblasts (CREF) [6],100%
same,activity,[3],95.3%
same,activity,[4],97.8%
CCN(CCCl)c1cc(CN(C)C)cc(NC(=O)c2ccc(C(=O)Nc3cc(CN(C)C)cc(N(CC)CCCl)c3)cc2)c1,inhibition,PEG-3 [1],100%
same,inhibition,PEG-3 [2],101%
same,inhibition,Rat fibroblasts (CREF) [5],99.6%
same,inhibition,Rat fibroblasts (CREF) [6],97.7%
CC(=O)OC(C)(C)/C=C/C(=O)C(C)(O)C1[C@H](O)C[C@@]2(C)C3CC=C4C(CC[C@@H](O)C4(C)C)[C@]3(CO)C(=O)C[C@]12C (stereo partly drawn),inhibition,PEG-3 [1],102%
same,inhibition,PEG-3 [2],101%
same,activity,[3],43.7%
same,activity,[4],71.7%
Cc1ccccc1CN1Cc2cnnn2-c2ccccc2C1C#N (stereo not drawn),inhibition,PEG-3 [1],99.2%
same,inhibition,PEG-3 [2],98.3%
same,activity,[3],37.7%
same,activity,[4],78.2%
Cc1ccc(-c2cc(-c3ccc(C)cc3)[n+](-c3ccccc3)c(-c3ccc(C)cc3)c2)cc1,inhibition,PEG-3 [1],101%
same,inhibition,PEG-3 [2],102%
CC[n+]1c(-c2ccccc2)c2cc(N)ccc2c2ccc(N)cc21,inhibition,PEG-3 [1],102%
same,inhibition,PEG-3 [2],102%
C[C@@H]1O[C@@H](O[C@@H]2C=C3CCC4C(CC[C@]5(C)[C@@H](c6ccc(=O)oc6)CC[C@]45O)[C@@]3(C)CC2)[C@H](O)[C@H](O)[C@H]1O (stereo partly drawn),inhibition,PEG-3 [1],99.3%
same,inhibition,PEG-3 [2],98.5%
same,activity,[3],82.2%
same,activity,[4],91.8%
CCN(CC)C(=O)Cn1cc(/C=C2\C(=O)NC(=O)N(c3ccccc3F)C2=O)c2ccccc21,inhibition,PEG-3 [1],102%
same,inhibition,PEG-3 [2],98.9%
C=Cc1cc(OC)c2c(c1)c(=O)oc1c2cc(OC)c2c(O)ccc(C3OC(C)C(O)C(C)(O)C3O)c21 (stereo not drawn),inhibition,PEG-3 [1],101%
same,inhibition,PEG-3 [2],102%
same,inhibition,Rat fibroblasts (CREF) [5],25.3%
same,inhibition,Rat fibroblasts (CREF) [6],31.8%
CC[C@@H](O)C[C@H]1CCC[C@@]2(C[C@@H]3OC(=O)/C=C/[C@@](C)(O)[C@@H](O)[C@H](C)[C@@H](O)[C@H](OC4CCC(N(C)C)C(C)O4)[C@@H](O)[C@](C)(O)CCCCC/C=C/[C@@H]4CC(C)(C)O[C@@]4(O)C[C@H](O2)[C@H]3C)O1 (stereo partly drawn),inhibition,PEG-3 [1],98.9%
same,inhibition,PEG-3 [2],98.9%
N#Cc1ccc(Cn2cc(C=O)c3ccccc32)cc1,inhibition,PEG-3 [1],90.2%
same,inhibition,PEG-3 [2],42.5%
Cc1cccc(C)c1-n1nnnc1C(c1ccccc1OC(F)(F)F)N1CCC(n2c(=O)[nH]c3ccccc32)CC1 (stereo not drawn),inhibition,PEG-3 [1],49.4%
same,inhibition,PEG-3 [2],42%
CCC1(OC(=O)CN)C(=O)OCc2c1cc1n(c2=O)Cc2cc3ccccc3nc2-1 (stereo not drawn),inhibition,PEG-3 [1],100%
same,inhibition,PEG-3 [2],96.5%
same,inhibition,Rat fibroblasts (CREF) [5],65.4%
same,inhibition,Rat fibroblasts (CREF) [6],72%
CC1=CC2OC3CC4OC(=O)C=CC=CC(C(C)O)OCC(O)C(C)CC(=O)OCC2(CC1O)C4(C)C31CO1 (stereo not drawn),inhibition,PEG-3 [1],101%
same,inhibition,PEG-3 [2],99.3%
same,activity,[3],92.3%
same,activity,[4],97.7%
Cc1ccc(S(=O)(=O)c2nc(-c3ccccc3Cl)oc2N(C)C2CCN(C)CC2)cc1,inhibition,PEG-3 [1],99.3%
same,inhibition,PEG-3 [2],101%
COc1cc(C2c3cc4c(c(O)c3CC3COC(=O)C32)OCO4)cc(OC)c1OC (stereo not drawn),inhibition,[7],110%
same,inhibition,[8],85%
Cc1c(C(=O)c2cccc3ccccc23)c2cccc3c2n1[C@H](CN1CCOCC1)CO3,inhibition,[7],104%
same,inhibition,[8],112%
C=C1C(C)C2C(Cc3ccccc3)NC(=O)C23OC(=O)/C=C/C(O)CCCC(C)C/C=C/C3C1O (stereo not drawn),inhibition,[7],104%
same,inhibition,[8],103%
COc1cc(C2c3cc4c(cc3CC3COC(=O)C32)OCO4)cc(OC)c1O (stereo not drawn),inhibition,[7],-31.2%
same,inhibition,[8],-1.25%
CCOC(=O)[C@]12Cc3ccc(C)cc3[C@H]1N(C1CCCCC1)C(=O)c1ccccc12,activity,[3],90.7%
same,activity,[4],90.5%
ClCCN(CCCl)c1ccc(-n2cnc3c(Cl)ncnc32)cc1,activity,[3],96.3%
same,activity,[4],98.2%
CN(C)C(=O)O/N=C(\N)COc1ccc(C(C)(C)C)cc1,activity,[3],96.8%
same,activity,[4],98.2%
CCCCn1nnnc1C(CCc1ccccc1)N1CCC(n2c(=O)[nH]c3ccccc32)CC1 (stereo not drawn),inhibition,[7],89.5%
same,inhibition,[8],93%
COc1ccc(-n2nnnc2C(CCc2ccccc2)N2CCC(n3c(=O)[nH]c4ccccc43)CC2)cc1 (stereo not drawn),inhibition,[7],103%
same,inhibition,[8],101%
same,activity,[3],91.1%
same,activity,[4],88.8%
CC1=CC2OC3CC4OC(=O)C=CC=CC(C(C)O)OCC(O)C5(C)OC5C(=O)OCC2(CC1O)C4(C)C31CO1 (stereo not drawn),activity,[3],93%
same,activity,[4],98.3%
N#CC1c2ccccc2-n2nncc2CN1Cc1cc(Cl)cc(Cl)c1 (stereo not drawn),inhibition,[7],91.8%
same,inhibition,[8],95.5%
same,activity,[3],55.8%
same,activity,[4],86.4%
CCOC(=O)[C@]12Cc3ccccc3[C@H]1N(C1CCCCC1)C(=O)c1cc(OC)ccc12,inhibition,[9],93.2% (active)
same,inhibition,[10],106% (active)
same,activity,[3],85.5%
same,activity,[4],88%
CCOC(=O)[C@]12Cc3cc(Cl)ccc3[C@H]1N(C(C)C)C(=O)c1ccccc12,activity,[3],79.3%
same,activity,[4],85.9%
C[C@H]1CCCC(=O)CCC/C=C/c2cc(O)cc(O)c2C(=O)O1,inhibition,[7],102%
same,inhibition,[8],114%
C=CC[C@@H](CC/C=C/C=C/CC/C=C\[C@@H]1CSC([C@@H]2C[C@@H]2C)=N1)OC,inhibition,[7],91.9%
same,inhibition,[8],64.9%
NC(=Nc1ccccc1)NN=Cc1c[nH]c2ccccc12,inhibition,[7],94.3%
same,inhibition,[8],116%
C=C1C(=O)OC2CC3(C)OC3CCC(C)=CC(OC(C)=O)C12 (stereo not drawn),inhibition,[7],93.9%
same,inhibition,[8],99.9%
C[C@H]1C[C@@H](C)C(=O)[C@@H]([C@H](O)CC2CC(=O)NC(=O)C2)C1,inhibition,[7],107%
same,inhibition,[8],113%
COc1ccc(-n2nnnc2C(c2cc3ccccc3o2)N2CCC(n3c(=O)[nH]c4ccccc43)CC2)cc1 (stereo not drawn),activity,[3],69.4%
same,activity,[4],62.5%
O=c1[nH]c2ccccc2n1C1CCN(C(c2cccc3ccccc23)c2nnnn2Cc2ccccc2)CC1 (stereo not drawn),inhibition,[7],103%
same,inhibition,[8],101%
